Screening data from PubChem.
Compounds with a hit are over-represented: about 4% of the library has one in this group of screens.
HIF-2a inh: HIF-2a inhibition; 786-0 RCC cells HIF-2a reporter, luciferase luminescence, overnight; inhibition, % at 18.8 µM; actives 0.72% (n = 360,000);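 active = inhibition of the luminescence signal of 40% or more relative to plate controls, in a single-dose primary screen at 18.75 µM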
EBV LMP1 NFkB: Epstein-Barr LMP1 NF-kappaB reporter inhibition | LMP1-induced NF-kappaB luciferase reporter cells, luminescence | inhibition, % at 12.5 µM | actives 0.69% (n = 350,000) | AID 504558; in the data active = inhibition above about 41%;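 note: 0% = neutral control wells and 100% = reference inhibitor control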
TWEAK-Fn14 inh: inhibitors of TWEAK-Fn14 interaction signaling | actives 2% (n = 360,000) | AID 1159606 | TWEAK-stimulated Fn14 reporter cells, luciferase luminescence, 8 h | inhibition, % at 10 µM; in the data active = inhibition above about 50%
MITF TRPM1 inh: inhibitors of MITF-driven TRPM1 promoter in melanoma cells; SK-MEL-5 TRPM1 promoter luciferase, 24 h; inhibition, % at 12.5 µM; actives 0.83% (n = 330,000); AID 488899;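 active = mean inhibition across replicates of 60% or more, whatever share of single replicates reaches that level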
Peg3 prom inh: Peg3 promoter activity inhibition; HeLa PEG-Prom luciferase reporter, luminescence, overnight; AID 588405; actives 1.7% (n = 360,000); inhibition, % at 20 µM;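 active = inhibition of at least 50% at 20 µM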
TROY NFkB inh: blocks TROY-dependent signaling in reporter cells; Q293 LMP1-TROYcd NF-kB luciferase reporter, 4 h; inhibition, % at 10 µM; actives 0.98% (n = 360,000);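 active = compounds whose plate-normalised and pattern-corrected inhibition of the luciferase reporter signal at the single screening dose is 50% or more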
Mdm2 MdmX conf: Mdm2/MdmX (human) interaction inhibition, confirmed; SaOS-2 split-luciferase Mdm2/MdmX complementation, luminescence; actives 99% (n = 740); shares compounds with HIF-2a inh; inhibition, % at 8 µM;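 active = mean inhibition of the luminescence signal across two replicates at or above 26 percent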
HIF-2a conf: HIF-2a inhibition, single concentration confirmation. shares compounds with HIF-2a inh. 786-0 RCC cells, HIF-2a luciferase reporter luminescence, overnight. inhibition, % at 18.8 µM. actives 56% (n = 1,800);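 active = mean inhibition across four replicates of at least 40 percent at the single tested concentration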
HIF-1a counter: HIF-1a inhibition counter-screen for HIF-2a hits | shares compounds with HIF-2a inh | MiaPaCa-2 HIF-1a luciferase reporter, desferoxamine, overnight | inhibition, % at 18.8 µM | actives 72% (n = 1,800);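 active = mean inhibition of the reporter signal across four replicates at the single tested dose of 50% or more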
* hit, by the source's call; . = not tested or not shown; ! = not confirmed by another sample.

SMILES	HIF-2a inh	EBV LMP1 NFkB	TWEAK-Fn14 inh	MITF TRPM1 inh	Peg3 prom inh	TROY NFkB inh	Mdm2 MdmX conf	others
C[CH2][Hg][S]c1ccccc1C(=O)O	97*	-13	92*	95*	94*	25	102*
C[n+]1ccc(-c2ccccc2)c2ccccc21	1	3	17	17	-6	-3	.
O=C(c1cccn2c(=O)c3ccc(Cl)cc3nc12)N1CCC2(CC1)OCCO2	-5	-4	-9	-6	3	6	.
CC(=O)c1c(C)n(C2CCCCC2)c2ccc(O)cc12	20	70*	86*	14	20	53*	85*
O=C1CC2OCC=C3CN4CCC56c7ccccc7N1C5C2C3CC46O (stereo not given)	9	.	44	.	-4	10	.
CC12CCC(=O)C=C1CC(N1CC1)C1C2CCC2(C)C(O)CCC12 (stereo not given)	12	-3	8	5	4	10	.
CCN(CC)C(=O)c1ccc(NC(=O)COc2ccc(-c3nn(C)c(=O)c4ccccc34)cc2)cc1	17	15	14	38	5	39	.
O=C(O)C1C2c3ccccc3C(O)C1(C(=O)O)c1ccccc12 (stereo not given)	13	-2	1	-18	6	5	.
CCC(C)C1NC(=O)C(NC(=O)C(CC(C)C)N(C)C(=O)C2CCCN2C(=O)C(C)O)C(C)OC(=O)C(Cc2ccc(OC)cc2)N(C)C(=O)C2CCCN2C(=O)C(CC(C)C)NC(=O)[C@H](C)C(=O)[C@H](C(C)C)OC(=O)CC1O (stereo not given in full)	83*	93*	102*	105*	100*	85*	.	HIF-2a conf=79*;HIF-1a counter=100*
CC(=O)OC[C@]12CCC(C)=C[C@H]1O[C@@H]1[C@H](O)[C@@H](OC(C)=O)[C@@]2(C)[C@]12CO2	90*	74*	98*	91*	108*	84*	.	HIF-2a conf=81*;HIF-1a counter=105*
CC(=O)O[C@H]1CC[C@@]2(C)[C@H](C1)C(=O)C[C@H]1[C@@H]3CC[C@@H]4[C@@H](CN5C[C@@H](C)CC[C@H]5[C@@]4(C)O)[C@@H]3C[C@@H]12	10	5	-5	-2	-9	1	.
Nc1ncnc2c1ccn2[C@@H]1O[C@H](CO)[C@@H](O)[C@H]1O	35*	92*	95*	.	100*	52*	103*	HIF-2a conf=29;HIF-1a counter=103*
Oc1ccc(-[n+]2c(-c3ccccc3)cc(-c3ccccc3)cc2-c2ccccc2)cc1	-22	32	87*	84*	86*	62*	102*
CC(=O)O[C@H]1CC[C@]2(C)C3CC[C@@]4(C)C(C[C@@H](O)[C@@H]4O)C3[C@@H](OC(C)=O)C[C@H]2C1 (stereo not given in full)	11	2	-25	.	-5	3	.
COc1cc(/C=C(/C)[N+](=O)[O-])ccc1OCc1ccccc1Cl	94*	-13	73*	91*	105*	56*	103*
COc1ccc(CNCCc2ccccc2F)c(OC)c1C	3	2	-15	5	-14	4	.
C[C@H]1CCC/C=C/[C@@H]2C[C@H](O)C[C@H]2[C@H](O)/C=C/C(=O)O1	60*	-119	55*!	81*	43	-66	96*	HIF-2a conf=43*;HIF-1a counter=75*
COc1ccc(-n2nnnc2C(c2ccccc2)N2CCC3(CC2)C(=O)NCN3c2ccccc2)cc1 (stereo not given)	12	.	24	.	34	14	.
Fc1cccc(-c2ccc3c(c2)CNCc2cnnn2-3)c1	-63	.	-23	.	-85	-5	.
